Here are results for eight compounds from PubChem BioAssay (Tox21).

A number with no mark means an inactive call. Records with an inconclusive call do not appear. The source made the active and inactive calls. Unless noted, calls follow the shape of the full dose curve.

The nature of assay [1]: Nuclear factor erythroid 2-related factor 2/antioxidant responsive element (Nrf2/ARE) small molecule agonists: qHTS cell viability counter screen in human keratinocytes (AID 1919968; active = well fitted curve in the direction sought with a large enough effect in the repeat runs; an effect the other way counts as inactive or inconclusive; also: nearly all actives have a fitted effect of over 55% in size). An outline of the steps: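 Cytotoxicity was multiplexed with the Nrf2/ARE luciferase assay in the same wells. Stably transfected HaCaT keratinocytes were treated with test compounds for 23 h at 37 C. Cell viability was then measured by CellTiter-Fluor fluorescence.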
(Quantitative high-throughput screening tests each substance at several concentrations.)

For assay [2], the target named is Gonadotropin-releasing hormone receptor (Homo sapiens) (UniProt P30968). As to the kind of experiment: Human gonadotropin-releasing hormone receptor (GnRHR) small molecule agonists, calcium flux assay in GnRHR-HEK293 cells (AID 1920063). Also: nearly all actives have a fitted effect of over 35% in size. An outline of the steps:
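Agonist activity was measured as intracellular calcium flux in HEK293 cells engineered to stably express human GnRHR. After dye loading for 1 hour at 37 C, compounds in DMSO were added and fluorescence was followed for 3 minutes.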

Assay [3] is described as follows: G protein-coupled receptor (GPCR) small molecule agonists, calcium flux assay: HEK293 wild type cell line counter screen (AID 1920065). An outline of the steps:
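Seed cells, incubate 18 h (37 C, 5% CO2); add calcium dye, 1 h at 37 C; pin-transfer compounds, ATP control or DMSO; read fluorescence 480/540 nm each second for 3 min.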

Assay [4] is described as follows: p53 small molecule agonists, cell-based qHTS assay with human liver microsomes (AID 1963577).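 Also: p53 response element beta-lactamase reporter cells with liver microsomes plus NADPH.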 The procedure, abridged: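 With metabolic activation: human liver microsomes (0.5 mg/mL final) plus NADPH (0.5 mg/mL final) added alongside compounds to p53RE-bla cells; 16 h 37 C exposure; beta-lactamase read by LiveBLAzer fluorescence.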
A short description of assay [5]: p53 small molecule agonists, cell-based qHTS assay with human liver microsomes: qHTS cell viability counter screen (AID 1963579). Also: nearly all actives have a fitted effect of over 45% in size. An outline of the steps:
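Metabolic activation used human liver microsomes and NADPH, both 0.5 mg/mL final, over 16 hours at 37 C on p53RE-bla cells (4,000/well). Cytotoxicity measured by CellTiter-Glo luminescence, 30 min at room temperature.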

Assay [6] is described as follows: p53 small molecule agonists, cell-based qHTS assay with rat liver microsomes: qHTS cell viability counter screen (AID 1963580). Also: nearly all actives have a fitted effect of over 45% in size. An outline of the steps: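 Counter screen for cytotoxicity under metabolic activation: rat liver microsomes and NADPH, 0.5 mg/mL final each, added with compounds to p53RE-bla HCT-116 cells; 16 h at 37 C, then ATP luminescence read.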
Assay [7] in a line: p53 small molecule agonists, cell-based qHTS assay: qHTS cell viability counter screen (AID 1963581). Also: nearly all actives have a fitted effect of over 45% in size. An outline of the steps: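 Viability was counter-screened in parallel with the p53 agonist reporter by measuring intracellular ATP luminescence in the same HCT-116 p53RE-bla wells after 16 h compound treatment at 37 C.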
Assay [8] deals with 5-hydroxytryptamine receptor 2A (Homo sapiens) (UniProt P28223). Nature of the assay: 5-hydroxytryptamine receptor 2A (HTR2A) small molecule antagonists, cell-based qHTS assay (AID 1963586). Also: nearly all actives have a fitted effect of over 45% in size. The procedure, abridged: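 CHO cells stably expressing human HTR2A were plated for 18 h at 37 C, then loaded with calcium dye for 1 h. Compounds were preincubated 5 min at room temperature before DOI (4 nM solution) was added. Kinetic fluorescence was read for 3 min.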

Assay [9] shares this target. As to the kind of experiment: 5-hydroxytryptamine receptor 2A (HTR2A) small molecule agonists, cell-based qHTS assay (AID 1963587). Also: nearly all actives have a fitted effect of over 30% in size. An outline of the steps: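 HTR2A-CHO cells, plated 18 h at 37 C/5% CO2, dye-loaded 1 h at 37 C; compounds in DMSO added by pin tool (agonist mode). Intracellular calcium flux read as kinetic fluorescence on FDSS over 2 min at 1 s intervals.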

For assay [10], the target named is Muscarinic acetylcholine receptor M1 (Homo sapiens) (UniProt P11229). Nature of the assay: Cholinergic receptor muscarinic 1 (CHRM1) small molecule antagonists, cell-based qHTS assay (AID 1963588). Also: nearly all actives have a fitted effect of over 40% in size. An outline of the steps:
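Compounds were tested at 15 concentrations in three independent runs. Dye-loaded CHRM1-CHO cells were exposed 5 min at room temperature before stimulation by acetylcholine added at 50nM. Intracellular calcium was read kinetically on FDSS for 3 min.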

Assay [11] shares this target. Nature of the assay: Cholinergic receptor muscarinic 1 (CHRM1) small molecule agonists, cell-based qHTS assay (AID 1963589). Also: nearly all actives have a fitted effect of over 35% in size. The procedure, abridged: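 Cells were plated and incubated 18 h at 37 C/5% CO2, loaded with calcium dye for 1 h at 37 C, then treated with compounds in DMSO. Fluorescence was recorded kinetically at 1 sec intervals.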
A short description of assay [12]: cAMP Responsive Elements (CRE) small molecule agonists, cell-based qHTS assay (AID 1963590). The procedure, abridged:
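Cells carrying a CRE-driven beta-lactamase reporter (HEK 293T) are seeded, incubated overnight (18 h), and treated with test compounds for 3 h at 37 C; reporter activity is then detected with a FRET substrate after 2 h at room temperature.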

Assay [13] in a line: cAMP Responsive Elements (CRE) small molecule antagonists, cell-based qHTS assay (AID 1963591; active = well fitted inhibition curve with a large enough effect in the signal ratio in the repeat runs, not every such curve was filed as active; the % refers to the signal ratio). The procedure, abridged:
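Cells (CRE-bla HEK 293T, DMEM with 10% dialyzed FBS and 25 mM HEPES) are seeded and incubated 18 h. Compounds are added with NKH477 agonist at 0.25 uM final for 3 h, then FRET substrate for 2 h.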

Assay [14] concerns the target Beta-2 adrenergic receptor (Homo sapiens) (UniProt P07550). As to the kind of experiment: Adrenergic beta2 receptor (ADRB2) small molecule antagonists, cell-based qHTS assay (AID 1963592). Also: nearly all actives have a fitted effect of over 50% in size. Also: potency is read from the fitted curve at half-maximal effect. An outline of the steps:
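Assay format: CHO-ADRB2 cells, 18-20hr seeding at 37C/5% CO2, then compound plus 1nM isoproterenol agonist mix for 0.5hr RT. Homogeneous time-resolved fluorescence cAMP detection after 1hr, expressed as 665/615 nm ratio.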

Assay [15] has the same target. Nature of the assay: Adrenergic beta2 receptor (ADRB2) small molecule agonists, cell-based qHTS assay (AID 1963593).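 Also: CHO cells stably overexpressing human ADRB2.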 The procedure, abridged:
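CHO cells stably over-expressing ADRB2 were plated overnight at 37C, then dosed with compounds plus a stimulation mix containing 100uM IBMX and 25uM Ro-20-1724 for 0.5hr at room temperature. cAMP was measured by HTRF competition, 1hr.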

Assay [16] has as its target D(2) dopamine receptor (Homo sapiens) (UniProt P14416). Nature of the assay: Dopamine D2 receptor (DRD2) small molecule agonists, cell-based qHTS assay (AID 1963594). Also: nearly all actives have a fitted effect of over 35% in size. The procedure, abridged: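 HEK293 cells stably expressing DRD2 were cultured 24 h at 37 C, then given Ro20-1724 (0.1 mM final) and compounds for 10 min at room temperature. NKH477 (200nM) was then added for 30 min. cAMP was read by HTRF.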

The target is the same in assay [17]. Nature of the assay: Dopamine D2 receptor (DRD2) small molecule antagonists, cell-based qHTS assay (AID 1963595; active = well fitted inhibition curve with a large enough effect in the signal ratio in the repeat runs, with a control signal flat; the % refers to the signal ratio). An outline of the steps:
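Antagonist mode in DRD2-HEK293 cells: after compound addition with 0.1 mM Ro20-1724, cells received quinpirole (12 nM) and NKH477 (200 nM) for 30 min at room temperature; HTRF cAMP read after 1 h detection.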

A short description of assay [18]: p53 small molecule agonists, cell-based qHTS assay (AID 1963582; active = well fitted activation curve with a large enough effect in the signal ratio in the repeat runs, not every such curve was filed as active; the % refers to the signal ratio). The procedure, abridged: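 Cells carrying a p53-responsive bla reporter are treated with test compounds for 16 h at 37 C; beta-lactamase activity is then detected with LiveBLAzer B/G FRET substrate after 2 h at room temperature.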
For assay [19], the target named is KiSS-1 receptor (Homo sapiens) (UniProt Q969F8). As to the kind of experiment: Human kisspeptin (KISS1R) small molecule agonists, calcium flux assay in KISS1R-HEK293 cells (AID 1920064; active = well fitted curve in the direction sought with a large enough effect in the repeat runs; an effect the other way counts as inactive or inconclusive). An outline of the steps: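 Agonist activity is monitored as intracellular calcium rise in engineered HEK293 cells carrying human KISS1R. Cells are dye-loaded for 1 h at 37 C before compound addition, and fluorescence is recorded for 3 min.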
(In general: A change in cytosolic calcium serves as a functional read-out for many receptors and channels.)

The nature of assay [20]: p53 small molecule agonists, cell-based qHTS assay with rat liver microsomes (AID 1963578). An outline of the steps: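 Metabolic activation by rat liver microsomes and NADPH, each 0.5 mg/mL final, added right after compounds to p53RE-bla reporter cells (4,000/well, plated 5 h earlier). 16 h at 37 C, then LiveBLAzer substrate for 2 h at room temperature in the dark; fluorescence read-out.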

KiSS-1 receptor (Homo sapiens), sequence (Q969F8 whole entry, looked up): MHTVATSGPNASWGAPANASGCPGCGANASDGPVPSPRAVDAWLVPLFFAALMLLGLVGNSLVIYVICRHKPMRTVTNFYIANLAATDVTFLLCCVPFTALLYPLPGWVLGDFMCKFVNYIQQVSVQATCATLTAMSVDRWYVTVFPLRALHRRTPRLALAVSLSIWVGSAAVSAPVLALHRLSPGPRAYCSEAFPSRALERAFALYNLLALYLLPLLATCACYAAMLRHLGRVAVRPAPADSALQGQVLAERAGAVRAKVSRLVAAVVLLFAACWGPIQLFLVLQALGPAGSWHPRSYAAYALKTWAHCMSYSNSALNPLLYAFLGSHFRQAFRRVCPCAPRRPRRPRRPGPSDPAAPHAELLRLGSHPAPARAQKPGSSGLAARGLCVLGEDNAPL
5-hydroxytryptamine receptor 2A (Homo sapiens), sequence (P28223 whole entry, looked up): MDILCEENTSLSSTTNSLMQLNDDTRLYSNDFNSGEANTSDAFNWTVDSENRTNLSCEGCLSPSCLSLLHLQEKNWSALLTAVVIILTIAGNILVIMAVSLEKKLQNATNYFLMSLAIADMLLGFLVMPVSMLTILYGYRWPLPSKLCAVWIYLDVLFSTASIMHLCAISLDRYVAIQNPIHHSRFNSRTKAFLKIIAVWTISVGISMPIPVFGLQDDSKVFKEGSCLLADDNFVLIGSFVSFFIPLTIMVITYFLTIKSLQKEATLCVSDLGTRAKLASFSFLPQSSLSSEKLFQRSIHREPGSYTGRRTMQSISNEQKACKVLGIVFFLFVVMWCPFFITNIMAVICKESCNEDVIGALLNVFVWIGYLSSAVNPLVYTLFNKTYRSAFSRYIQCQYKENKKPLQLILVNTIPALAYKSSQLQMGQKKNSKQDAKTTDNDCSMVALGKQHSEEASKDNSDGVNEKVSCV
Muscarinic acetylcholine receptor M1 (Homo sapiens), sequence (P11229 whole entry, looked up): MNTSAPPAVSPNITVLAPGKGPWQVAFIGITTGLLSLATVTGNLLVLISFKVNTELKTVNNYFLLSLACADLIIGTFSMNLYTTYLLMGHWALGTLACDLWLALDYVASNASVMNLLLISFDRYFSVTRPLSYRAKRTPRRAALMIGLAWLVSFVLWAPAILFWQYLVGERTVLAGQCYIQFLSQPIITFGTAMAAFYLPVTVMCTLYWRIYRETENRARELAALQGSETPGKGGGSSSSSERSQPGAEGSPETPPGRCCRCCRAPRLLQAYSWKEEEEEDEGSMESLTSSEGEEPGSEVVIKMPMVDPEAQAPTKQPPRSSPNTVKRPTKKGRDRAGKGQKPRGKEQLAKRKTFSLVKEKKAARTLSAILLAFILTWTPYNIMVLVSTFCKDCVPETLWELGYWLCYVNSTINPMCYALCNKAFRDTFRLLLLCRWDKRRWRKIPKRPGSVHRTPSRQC
Gonadotropin-releasing hormone receptor (Homo sapiens), sequence (P30968 whole entry, looked up): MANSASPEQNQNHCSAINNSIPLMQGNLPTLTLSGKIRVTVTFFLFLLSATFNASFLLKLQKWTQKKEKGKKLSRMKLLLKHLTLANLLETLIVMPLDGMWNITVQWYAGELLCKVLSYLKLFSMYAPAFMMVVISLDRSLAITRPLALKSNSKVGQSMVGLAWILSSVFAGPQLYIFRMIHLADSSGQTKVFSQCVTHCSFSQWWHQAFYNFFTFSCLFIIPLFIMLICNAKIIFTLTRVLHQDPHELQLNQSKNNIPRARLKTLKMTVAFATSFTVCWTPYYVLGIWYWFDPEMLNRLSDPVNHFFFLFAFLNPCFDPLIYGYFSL
Beta-2 adrenergic receptor (Homo sapiens), sequence (P07550 whole entry, looked up): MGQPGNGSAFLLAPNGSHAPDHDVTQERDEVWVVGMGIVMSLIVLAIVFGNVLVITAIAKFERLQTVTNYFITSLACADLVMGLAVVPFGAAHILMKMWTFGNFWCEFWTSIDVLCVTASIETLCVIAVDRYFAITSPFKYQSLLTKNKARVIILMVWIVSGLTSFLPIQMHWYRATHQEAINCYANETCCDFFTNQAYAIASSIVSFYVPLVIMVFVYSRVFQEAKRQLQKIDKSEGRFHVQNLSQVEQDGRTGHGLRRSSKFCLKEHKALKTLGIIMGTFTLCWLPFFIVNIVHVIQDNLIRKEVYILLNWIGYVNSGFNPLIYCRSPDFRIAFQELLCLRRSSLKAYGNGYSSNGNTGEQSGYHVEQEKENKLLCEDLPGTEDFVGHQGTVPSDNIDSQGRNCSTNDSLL
D(2) dopamine receptor (Homo sapiens), sequence (P14416 whole entry, looked up): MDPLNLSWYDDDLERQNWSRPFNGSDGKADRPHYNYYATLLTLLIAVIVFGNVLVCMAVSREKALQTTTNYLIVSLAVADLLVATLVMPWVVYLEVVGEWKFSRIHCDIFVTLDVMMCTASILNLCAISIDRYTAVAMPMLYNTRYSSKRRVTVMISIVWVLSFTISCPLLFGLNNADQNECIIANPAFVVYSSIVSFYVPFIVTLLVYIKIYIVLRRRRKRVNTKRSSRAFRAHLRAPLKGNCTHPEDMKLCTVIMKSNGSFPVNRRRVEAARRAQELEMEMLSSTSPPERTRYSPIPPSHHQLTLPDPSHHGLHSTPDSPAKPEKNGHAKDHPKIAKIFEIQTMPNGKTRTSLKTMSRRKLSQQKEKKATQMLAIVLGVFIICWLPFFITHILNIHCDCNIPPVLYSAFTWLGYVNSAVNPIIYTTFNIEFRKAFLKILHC

Consider `O=C(NCC(O)CO)c1c(I)c(C(=O)NCC(O)CO)c(I)c(N(CCO)C(=O)CO)c1I` (stereo unspecified), for which the Potency result in assay [1], in assay [2], in assay [3], in [4], in assay [5] and in [6] was “inactive” in each case. The Potency entry in [7], in assay [8], in assay [9], in assay [10], in assay [11] and in [12] was “inactive” throughout. Moreover, the Potency result in assay [13], in assay [14], in assay [15], in [16] and in assay [17] was “inactive” throughout.

For `CCCNCC(O)COc1ccccc1C(=O)CCc1ccccc1` (stereo unspecified), the Potency result in assay [1], in [2], in [3], in [18], in [12] and in assay [13] was “inactive” throughout. Further, the Potency entry in assay [16] and in assay [17] was “inactive” throughout. Further, the Potency in [14] was 841 nM (active).

With `Cc1c(Nc2ncccc2C(=O)O)cccc1C(F)(F)F`, the Potency entry in [1], in assay [2], in [3], in assay [5], in assay [6] and in assay [7] was “inactive” in each case. The Potency entry in assay [18], in assay [9], in assay [10], in [11], in assay [12] and in [13] was “inactive” throughout. The Potency result in assay [14], in [15], in [16] and in [17] was “inactive” each time.

Turning to `Cc1ccccc1S`, the Potency entry in assay [1], in assay [2], in assay [3], in assay [5], in assay [6] and in [7] was “inactive” throughout. Moreover, the Potency result in assay [8], in assay [9], in assay [10], in [11], in assay [12] and in assay [13] was “inactive” in each case. The Potency result in assay [14], in [16] and in [17] was “inactive” throughout.

For `C=CC(=O)OCCOc1ccccc1`, the Potency result in assay [1], in [19], in [3], in [4], in assay [20] and in [5] was “inactive” in each case. The Potency entry in assay [6], in assay [7], in assay [18], in [8], in assay [9] and in assay [10] was “inactive” throughout. Besides, the Potency result in assay [11], in [14], in assay [16] and in assay [17] was “inactive” throughout.

For `N#Cc1ccccc1O`, the Potency result in assay [1], in assay [2], in [5], in assay [6], in [7] and in [8] was “inactive” throughout. The Potency result in assay [10], in assay [11], in [12], in [13], in assay [15] and in assay [16] was “inactive” each time. Moreover, the Potency result in [17] is “inactive”.

Consider `Cc1ccccc1N=Nc1ccc(N=Nc2c(O)ccc3ccccc23)c(C)c1`, for which the Potency result in assay [1], in [19], in assay [3], in assay [4], in assay [20] and in assay [5] was “inactive” in each case. Moreover, the Potency entry in [6], in assay [7], in [18], in [8], in [9] and in assay [10] was “inactive” throughout. The Potency result in assay [11], in [12], in [13], in [14], in [15] and in assay [16] was “inactive” throughout. In assay [17], the Potency result was “inactive”.

For `CC(=O)CCc1ccc(OC(C)=O)cc1`, the Potency result in assay [1], in assay [19], in assay [3], in assay [4], in assay [20] and in [5] was “inactive” each time. Besides, the Potency entry in assay [6], in [7], in assay [18], in [8], in [9] and in [10] was “inactive” throughout. Moreover, the Potency entry in assay [12], in [13], in assay [16] and in [17] was “inactive” throughout.
